Screening data deposited in PubChem by National Center for Advancing Translational Sciences (NCATS).
Gal4-VP16 FLuc = counter-screen for ROR gamma inhibitors: Gal4-VP16 reporter | 310,000 tested, 3.5% active | Drosophila S2 Gal4-VP16 UAS-luciferase, luminescence, 20 h | Potency, µM (doses to about 53.6 µM), for inactives: at the top dose activity, negative = inhibition, hits mostly inhibitors | AID 2546;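 further: Gal4-VP16 expression switched on by copper sulfate through the metallothionein promoter; potency means the concentration at half of the fitted maximal effect; nearly all actives have a fitted effect of over 50% in size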
B2AR arrestin = recruits beta-arrestin to the human beta2-adrenergic receptor | P07550 | beta-arrestin recruitment to beta2AR, cell-based reporter | Potency, µM (top dose mostly 46.1 µM), without a hit: at the top dose activation, hits mostly activators | 330,000 tested, 0.02% active | AID 492947;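 further: potency means the concentration at half of the fitted maximal effect; 0% = DMSO controls and full agonism = EC100 isoproterenol or metaproterenol; nearly all actives have a fitted effect of over 65% in size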
TSHR antagonist = human thyrotropin receptor antagonism | P16473 | TSHR-expressing cells, TSH-stimulated cAMP HTRF, 2 h; hits give low values | activity change, negative = inhibition, % at 11.5 µM | 330,000 tested, 0.2% active | AID 504810;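 active means activity change below a set negative limit, meaning inhibition stronger than a set level, cut at about -70% in these data; inconclusive means activity change between two set negative limits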
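TSHR-expressing cells were treated with compounds, then stimulated with TSH at EC80 (4nM final) for 2 hours at 37 deg C. Cellular cAMP was measured by HTRF competition between lysate cAMP and cAMP-d2 for a cryptate-labelled anti-cAMP antibody.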
ELG1 DNA repair = inhibitors of ELG1-dependent DNA repair in HEK293T cells; HEK293T ELG1-luciferase reporter, luminescence, 16 h; DNA damage induced by 5-fluorouridine; Potency, µM (titrated, usually from 46.1 µM), inactives show at the highest dose activity change, negative = inhibition, hits mostly inhibitors; 330,000 tested, 2.3% active; further: potency means the concentration at half of the fitted maximal effect; nearly all actives have a fitted effect of over 55% in size
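Cells (2,000 per well) received 5-fluorouridine plus test compound or DMSO and were incubated 16 hr at 37 °C, 5% CO2. Luciferase activity was read by luminescence 30 min after ONE-Glo addition; signal suppression marked inhibition of damage-induced ELG1 function.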
RORgamma inh = ROR gamma (mouse) transcription inhibition | Drosophila S2 Gal4-RORgamma UAS-luciferase reporter, 20 h | Potency, µM (top dose mostly 53.6 µM), for inactives: at the highest dose activity change, negative = inhibition, hits mostly inhibitors | AID 2551 | 310,000 tested, 5.4% active | P51450; further: potency means the concentration at half of the fitted maximal effect; nearly all actives have a fitted effect of over 60% in size
Target sequence (P51450 whole entry, looked up, the tested form may be a part): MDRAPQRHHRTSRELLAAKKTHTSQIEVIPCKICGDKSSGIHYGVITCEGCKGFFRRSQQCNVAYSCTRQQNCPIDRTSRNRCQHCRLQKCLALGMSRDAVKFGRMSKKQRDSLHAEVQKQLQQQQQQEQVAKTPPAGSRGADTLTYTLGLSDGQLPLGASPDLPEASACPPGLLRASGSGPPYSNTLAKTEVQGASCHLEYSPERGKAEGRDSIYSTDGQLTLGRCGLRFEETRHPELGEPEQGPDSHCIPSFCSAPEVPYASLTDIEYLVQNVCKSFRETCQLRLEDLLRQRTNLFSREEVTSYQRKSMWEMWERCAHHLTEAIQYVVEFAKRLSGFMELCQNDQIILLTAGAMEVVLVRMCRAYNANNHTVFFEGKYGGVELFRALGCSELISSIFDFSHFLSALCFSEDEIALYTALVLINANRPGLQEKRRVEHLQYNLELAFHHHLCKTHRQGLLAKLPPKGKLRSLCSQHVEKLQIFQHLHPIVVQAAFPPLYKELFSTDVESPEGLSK
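A Gal4/UAS one-hybrid system in insect cells: metallothionein-promoter Gal4–ROR gamma fusion plus Photinus luciferase reporter. Copper sulfate 700 uM final, 20 hr ambient incubation, luminescent detection after 10 min with reagent.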
Numbers without * were called inactive; ? = inconclusive; . = no result shown; [ ] = dose if it differs, or a comment. A selection: hits, their analogues and other compounds. The true share with any hit is near 7.5%. Unless noted, the call rests on the fitted dose curve; in most records, active means well fitted curve in the direction sought with a large enough effect; inconclusive means small, poorly fitted or top-dose-only effect, or another doubt; inactive means no such curve, though single readings can be large; an effect the other way counts as inactive or inconclusive. Unless noted, on the % scale 0 is the no-effect control and ±100 the full control effect.

SMILES	Gal4-VP16 FLuc	B2AR arrestin	TSHR antagonist	ELG1 DNA repair	RORgamma inh
O=C(NC(=S)NC1CCS(=O)(=O)C1)c1ccccc1 (stereo unspecified)	-9%	-1%	7	-4%	17%
CCOC(=O)c1c(NC(=O)CSc2nnc(-c3cccnc3)o2)sc(C(C)=O)c1C	?	0%	-1	-31%	10µM*
CN(C)c1ccc(-c2ccc(C3C4C=CCCC4(C)C(=O)N3Cc3ccccc3)c(F)c2)cc1 (stereo unspecified)	-8%	.	.	.	19%
C=C(C(C)=O)C(O)c1cccc(OC)c1 (stereo unspecified)	7%	.	.	.	-3%
O=C(O)c1ccc(NC(=S)NC(=O)c2ccc3ccccc3c2)cc1	-4%	0%	-9	?	?
CCOc1ccccc1NC(=S)NC(=O)c1ccco1	.	0%	-5	7%	.
COc1ccc(OC)c(/C=N/NC(=O)CCN2CCN(C(c3ccccc3)c3ccccc3)CC2)c1	?	-1%	10	?	10µM*
Cc1cc(C)n(-c2nc(-n3nc(C)cc3C)c3c4c(sc3n2)COC(C)(C)C4)n1	13µM*	?	-6	13%	3.5µM*
CC1=C(CO)C(=O)OC([C@@H](C)C2CC[C@H]3C4C[C@H]5O[C@]56[C@@H](O)C=CC(=O)[C@]6(C)C4CC[C@]23C)C1 (stereo partly specified)	?	0%	-39	9.2µM*	?
N#CCCCS(=O)(=O)c1nnnn1C1CCCCC1	-8%	.	.	.	16%
Cc1ccc(C(=O)NC(=S)Nc2ccc(Oc3ccc(Cl)cc3)cc2)cc1	?	-2%	-45	-3%	0.89µM*
C/C(=N\NC(=O)c1ccc2c(c1)OCCO2)c1ccccc1	7.9µM*	-1%	-9	?	5.6µM*
COc1ccc(NS(=O)(=O)c2csc(C(=O)Nc3ccccc3)c2)cc1	20µM*	0%	3	?	13µM*
CNS(=O)(=O)c1cccc(C(=O)OCC(=O)c2c(N)n(C)c(=O)n(C)c2=O)c1	4%	0%	-16	-13%	18%
COc1ccc(OC)c(NC(=O)CN2CCC(C(=O)c3ccc(C)cc3)CC2)c1	1%	-1%	6	21µM*	15%[10 µM]
COc1ccc(C(=O)NC(=S)NCc2ccccc2)cc1	22µM*	5%	0	?	7.1µM*
COc1cccc(C2CC(c3cccs3)=NN2C(=O)c2ccco2)c1O (stereo unspecified)	-3%	-1%	-3	-8%	5.6µM*
COc1cc2nc(CN(C)Cc3ccc(SC)cc3)[nH]c(=O)c2cc1OC	2%	0%	0	-14%	11%
O=C(Nc1ccc(Cl)c(S(=O)(=O)N2CCOCC2)c1)c1ccc2c(c1)OCCO2	3%	0%	-7	23µM*	?
O=c1c(-c2ccc(Cl)cc2)nc2cnc(N3CCOCC3)nc2n1C[C@H]1CCCO1	6%	.	.	.	-6%
COc1ccc(CC(=O)Nc2ccccc2-c2ccccc2)cc1OC	-29%	0%	-3	-27%	27%
O=c1cc(-c2ccncc2)oc2ccccc12	-3%	0%	8	9.2µM*	-16%
Cc1ccc(C2=NNC(c3cccc(F)c3)S2)cc1 (stereo unspecified)	7.1µM*	0%	-12	?	6.3µM*
O=C1c2ccccc2-c2nc3ccccc3cc21	-27%	1%	7	?	?
Cc1ccccc1N1C(=O)c2cc(N)ccc2N/C1=C\F	-2%	.	.	.	15%
Cc1ccccc1NC(=S)N=Nc1c(O)n(C)c2ccc(S(=O)(=O)N3CCOCC3)cc12	0.79µM*	?	-8	29%	0.32µM*
